The results in this text go back to the supplement of paper PMC4022240.

T1: HaloTag-ATRX ADD domain (163-292)
T1 chain: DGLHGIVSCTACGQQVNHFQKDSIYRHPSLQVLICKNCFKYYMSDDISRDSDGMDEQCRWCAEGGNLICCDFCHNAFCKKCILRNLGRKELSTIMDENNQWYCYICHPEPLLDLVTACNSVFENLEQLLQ

± gives the standard deviation.

For the first experiment, the target named is T1, HaloTag-ATRX ADD domain (163-292). Nature of the experiment: peptide microarray binding signal (635 nm), min-max normalized on array (fraction of array maximum); higher = stronger binding. The settings on record: peptide region: Unmod H1 variant; binder concentration: 50 nM. In short, it runs like this:
(§1)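 Binding signal is the mean intensity of triplicate spots, min-max scaled within each library. Histone 13-mer peptide–cellulose conjugates were spotted in triplicate on nitrocellulose with a Cy3 tracer and blocked overnight at 4°C. Probing lasted 1 h at 4°C, either with biotin-labelled HaloTag reader fusions (10 nM to 1 μM) and streptavidin-Alexa Fluor 647 or with rabbit histone antibodies (1:10,000 to 1:2,000) and anti-rabbit Alexa 647. An Axon GenePix 4000B read signal at 635 nm and misprints at 532 nm.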
With GVSLAALKKALAA [Unmod H1 variant G V S L A A L K K A L A A], the “peptide microarray binding signal” value was 0.0641 ± 0.057.

Take KAASGEAKPKAKK [Unmod H1 variant K A A S G E A K P K A K K]: the “peptide microarray binding signal” value worked out at 0.0252 ± 0.0022.

Regarding PPVSELITKAVAA [Unmod H1 variant P P V S E L I T K A V A A], the “peptide microarray binding signal” value is 0.0304 ± 0.017.

Regarding ALAAAGYDVEKNN [Unmod H1 variant A L A A A G Y D V E K N N], the “peptide microarray binding signal” value turned out to be 0.021 ± 0.00023.

For TLVQTKGTGASGS [Unmod H1 variant T L V Q T K G T G A S G S], the “peptide microarray binding signal” value amounted to 0.0308 ± 0.012.

Staying with this experiment, now noted: peptide region: Unmod H1 variant; binder concentration: 500 nM.
Regarding GVSLAALKKALAA [Unmod H1 variant G V S L A A L K K A L A A], the “peptide microarray binding signal” value came out at 0.0257 ± 0.0036.

Regarding KAASGEAKPKAKK [Unmod H1 variant K A A S G E A K P K A K K], the “peptide microarray binding signal” value turned out to be 0.0245 ± 0.0017.

As for PPVSELITKAVAA [Unmod H1 variant P P V S E L I T K A V A A], the “peptide microarray binding signal” value worked out at 0.00833 ± 0.00045.

For the molecule ALAAAGYDVEKNN [Unmod H1 variant A L A A A G Y D V E K N N], the “peptide microarray binding signal” value came to 0.0215 ± 0.001.

Turning to TLVQTKGTGASGS [Unmod H1 variant T L V Q T K G T G A S G S], the “peptide microarray binding signal” value was determined as 0.0171 ± 0.0029.

Another experiment has as its target HaloTag-ING2 PHD (mouse Ing2 200-280). The experiment is described as above. To be noted: peptide region: Unmod H1 variant; binder concentration: 10 nM. In short, it runs like this:
as §1
Turning to GVSLAALKKALAA [Unmod H1 variant G V S L A A L K K A L A A], the “peptide microarray binding signal” value came out at 0.00621 ± 0.00023.

Turning to KAASGEAKPKAKK [Unmod H1 variant K A A S G E A K P K A K K], the “peptide microarray binding signal” value was determined as 0.007579 ± 5.8e-05.

On to PPVSELITKAVAA [Unmod H1 variant P P V S E L I T K A V A A], for which the “peptide microarray binding signal” value amounted to 0.00382 ± 0.00018.

Regarding ALAAAGYDVEKNN [Unmod H1 variant A L A A A G Y D V E K N N], the “peptide microarray binding signal” value is 0.00991 ± 0.00043.

As for TLVQTKGTGASGS [Unmod H1 variant T L V Q T K G T G A S G S], the “peptide microarray binding signal” value is 0.00734 ± 0.00017.

The experiment is the same for the next values; noted with them: peptide region: Unmod H1 variant; binder concentration: 100 nM.
As to GVSLAALKKALAA [Unmod H1 variant G V S L A A L K K A L A A], the “peptide microarray binding signal” value came out at 0.0162 ± 0.0004.

Consider KAASGEAKPKAKK [Unmod H1 variant K A A S G E A K P K A K K], for which the “peptide microarray binding signal” value worked out at 0.0113 ± 0.0012.

On to PPVSELITKAVAA [Unmod H1 variant P P V S E L I T K A V A A], for which the “peptide microarray binding signal” value worked out at 0.00397 ± 0.00022.

In the case of ALAAAGYDVEKNN [Unmod H1 variant A L A A A G Y D V E K N N], the “peptide microarray binding signal” value worked out at 0.0252 ± 0.0029.

With TLVQTKGTGASGS [Unmod H1 variant T L V Q T K G T G A S G S], the “peptide microarray binding signal” value was 0.0165 ± 0.00046.

For the next experiment, the target named is anti-H3K4me3 antibody ab8580. The experiment is described as above. The settings on record: peptide region: Unmod H1 variant; binder concentration: 1:2,000 dilution. The gist of the method:
as §1
In the case of GVSLAALKKALAA [Unmod H1 variant G V S L A A L K K A L A A], the “peptide microarray binding signal” value is 0.00157 ± 0.00018.

Consider KAASGEAKPKAKK [Unmod H1 variant K A A S G E A K P K A K K], for which the “peptide microarray binding signal” value stood at 0.000831 ± 4.9e-05.

Regarding PPVSELITKAVAA [Unmod H1 variant P P V S E L I T K A V A A], the “peptide microarray binding signal” value amounted to 0.00296 ± 0.001.

Turning to ALAAAGYDVEKNN [Unmod H1 variant A L A A A G Y D V E K N N], the “peptide microarray binding signal” value is 0.0067 ± 0.0027.

As for TLVQTKGTGASGS [Unmod H1 variant T L V Q T K G T G A S G S], the “peptide microarray binding signal” value came to 0.00255 ± 9.7e-05.

Still in this experiment, the particulars now being: peptide region: Unmod H1 variant; binder concentration: 1:10,000 dilution.
Regarding GVSLAALKKALAA [Unmod H1 variant G V S L A A L K K A L A A], the “peptide microarray binding signal” value stood at 0.00262.

As for KAASGEAKPKAKK [Unmod H1 variant K A A S G E A K P K A K K], the “peptide microarray binding signal” value turned out to be 0.00171 ± 4.3e-05.

As for PPVSELITKAVAA [Unmod H1 variant P P V S E L I T K A V A A], the “peptide microarray binding signal” value came to 0.0028 ± 0.00019.

Regarding ALAAAGYDVEKNN [Unmod H1 variant A L A A A G Y D V E K N N], the “peptide microarray binding signal” value is 0.00702 ± 0.00034.

Consider TLVQTKGTGASGS [Unmod H1 variant T L V Q T K G T G A S G S], for which the “peptide microarray binding signal” value came to 0.00388 ± 0.00013.

The target of the next experiment is anti-H3K9me3 antibody ab8898. Described as above. To be noted: peptide region: Unmod H1 variant; binder concentration: 1:2,000 dilution. The gist of the method:
as §1
On to GVSLAALKKALAA [Unmod H1 variant G V S L A A L K K A L A A], for which the “peptide microarray binding signal” value was determined as 0.00131 ± 4.4e-05.

In the case of KAASGEAKPKAKK [Unmod H1 variant K A A S G E A K P K A K K], the “peptide microarray binding signal” value was determined as 0.000483 ± 1.7e-05.

Take PPVSELITKAVAA [Unmod H1 variant P P V S E L I T K A V A A]: the “peptide microarray binding signal” value came out at 0.00106 ± 4.4e-05.

With ALAAAGYDVEKNN [Unmod H1 variant A L A A A G Y D V E K N N], the “peptide microarray binding signal” value is 0.00281 ± 0.0003.

Consider TLVQTKGTGASGS [Unmod H1 variant T L V Q T K G T G A S G S], for which the “peptide microarray binding signal” value amounted to 0.0019 ± 0.00012.

Still in this experiment, the particulars now being: peptide region: Unmod H1 variant; binder concentration: 1:10,000 dilution.
As for GVSLAALKKALAA [Unmod H1 variant G V S L A A L K K A L A A], the “peptide microarray binding signal” value is 0.00161 ± 3.1e-05.

As for KAASGEAKPKAKK [Unmod H1 variant K A A S G E A K P K A K K], the “peptide microarray binding signal” value amounted to 0.001211 ± 1.2e-05.

PPVSELITKAVAA [Unmod H1 variant P P V S E L I T K A V A A]: the “peptide microarray binding signal” value amounted to 0.00144 ± 5.7e-05.

With ALAAAGYDVEKNN [Unmod H1 variant A L A A A G Y D V E K N N], the “peptide microarray binding signal” value came to 0.00357 ± 0.00017.

With TLVQTKGTGASGS [Unmod H1 variant T L V Q T K G T G A S G S], the “peptide microarray binding signal” value is 0.00231 ± 7.5e-05.
